TDP1 cell noCPT – qHTS for Inhibitors of human tyrosyl-DNA phosphodiesterase 1 (TDP1): qHTS in cells in absence of CPT | DT40 Tdp1-/- hTDP1 cells, no CPT, ATP luminescence, 48 h | Potency, µM (doses to about 46.2 µM), inactives show top-dose activity change, negative = growth inhibition, hits mostly inhibitors | 420,000 compounds, 15% hits | AID 686978, 2013; further: potency means the concentration at half of the fitted maximal effect; nearly all actives have a fitted effect of over 55% in size
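Chicken DT40 Tdp1-/- cells complemented with human TDP1, screened without camptothecin (DMSO vehicle only), 400 cells/well. Compounds pin-transferred, cells incubated at 37 °C for at least 48 hr. Growth read as ATP-dependent luminescence (CellTiter-Glo, 30 min at RT).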
IL1B secr inh – qHTS for Inhibitors of Inflammasome Signaling: IL-1-beta AlphaLISA Primary Screen; activity change, % at 57.5 µM; THP-1 LPS/ATP IL-1B secretion, AlphaLISA, 16 h; active compounds read low; 360,000 compounds, 4.7% hits; AID 743279, 2014; in the data active means activity change below about -50%; inconclusive means mostly about -30% to -49%
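THP-1 cells pretreated 1 hr with compounds (up to 57.5 uM final), then stimulated with LPS (250 ng/mL final) plus ATP (1.25 mM final); secreted IL-1B measured by AlphaLISA after 16 hr, decreased signal indicating inhibition.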
HT1080 IDH1KD tx – qHTS for induction of synthetic lethality in tumor cells producing 2HG: qHTS for the HT-1080-IDH1KD cell line; HT-1080 IDH1 knockdown viability, ATP luminescence, 48 h; Potency, µM (highest dose often 46.1 µM), without a hit: at the highest dose activity, negative = toxicity, actives largely listed as cytotoxic; 360,000 compounds, 2% hits;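 further: potency means the concentration at half of the fitted maximal effect; 0% = DMSO wells and -100% = cell-free medium wells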
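Using the IDH1-knockdown HT-1080 line run in the same batch and compound series as the NT line, viability after 48 h at 37 °C was determined by CellTiter-Glo luminescence and expressed as % activity.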
ALOX12 inh – Primary qHTS assay for inhibitors of human arachidonate 12S-lipoxygenase (ALOX12): Round 2 | Potency, µM (titrated, usually from 108 µM), without a hit: at the top dose activity change, negative = inhibition, usual class: inhibitors | purified 12hLO, xylenol orange hydroperoxide absorbance | Polyunsaturated fatty acid lipoxygenase ALOX12 (Homo sapiens), P18054 | AID 1671190, 2021 | 580,000 compounds, 1.1% hits; further: potency means the concentration at half of the fitted maximal effect
Target sequence (P18054 whole entry, looked up): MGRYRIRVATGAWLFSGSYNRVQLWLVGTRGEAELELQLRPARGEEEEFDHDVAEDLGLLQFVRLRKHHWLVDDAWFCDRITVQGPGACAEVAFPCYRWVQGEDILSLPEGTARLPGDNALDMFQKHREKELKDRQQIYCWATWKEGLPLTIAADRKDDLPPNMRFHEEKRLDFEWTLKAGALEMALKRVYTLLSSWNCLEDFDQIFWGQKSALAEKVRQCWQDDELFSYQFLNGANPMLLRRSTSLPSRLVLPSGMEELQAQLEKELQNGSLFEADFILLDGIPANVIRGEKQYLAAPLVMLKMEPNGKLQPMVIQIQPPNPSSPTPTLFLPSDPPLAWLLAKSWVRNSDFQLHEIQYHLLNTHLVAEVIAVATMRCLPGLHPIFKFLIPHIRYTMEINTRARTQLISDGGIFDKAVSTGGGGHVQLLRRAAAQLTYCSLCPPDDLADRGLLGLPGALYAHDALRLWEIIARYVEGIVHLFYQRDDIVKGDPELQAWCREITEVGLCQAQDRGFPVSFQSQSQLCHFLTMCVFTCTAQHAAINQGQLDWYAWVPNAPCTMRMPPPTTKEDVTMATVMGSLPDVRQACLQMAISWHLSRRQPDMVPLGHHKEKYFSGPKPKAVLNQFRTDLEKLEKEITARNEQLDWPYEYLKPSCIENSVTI
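Purified human 12hLO (150 nM final) in 25 mM Hepes, 0.01% Triton X-100, pH 7.0 was preincubated 15 min at room temperature with compound. Then 40 uM arachidonic acid was added, 30 min. Hydroperoxide was read by Fe-XO absorbance ratio 573/405 nm.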
TDP1 cell CPT – qHTS for Inhibitors of human tyrosyl-DNA phosphodiesterase 1 (TDP1): qHTS in cells in presence of CPT | chicken DT40 Tdp1-/-;hTDP1 cells + 20 nM CPT, ATP luminescence, 48 h | Potency, µM (doses to about 46.2 µM), without a hit: at the highest dose activity change, negative = growth inhibition, usual class: inhibitors | 420,000 compounds, 12% hits; further: potency means the concentration at half of the fitted maximal effect; nearly all actives have a fitted effect of over 55% in size
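Chicken DT40 Tdp1-/- cells stably complemented with human TDP1 were seeded at 400 cells/well in medium containing 20 nM camptothecin, exposed to pin-transferred compounds, and grown at 37 °C for at least 48 hr. Viability was read as ATP luminescence.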
HT1080-NT tox – qHTS for induction of synthetic lethality in tumor cells producing 2HG: qHTS for the HT-1080-NT fibrosarcoma cell line. HT-1080-NT fibrosarcoma viability, CellTiter-Glo ATP luminescence, 48 h. Potency, µM (highest dose often 46.1 µM), for the others: at the top dose activity, negative = less viability, hits mostly cytotoxic. 360,000 compounds, 1.6% hits. AID 686970, 2013;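 further: NT is the 2HG producing partner of a matched IDH1 knockdown line; potency means the concentration at half of the fitted maximal effect; 0% = DMSO-treated cells and -100% = media-only wells without cells; nearly all actives have a fitted effect of over 55% in size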
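Compounds were tested in concentration-response format on HT-1080-NT cells for 48 hours at 37 degrees C. Cell viability came from CellTiter-Glo luminescence; curves were classified by r2, response magnitude and activity.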
* marks the source's active call; other numbers are inactive results; ? = inconclusive; / = no result shown; [ ] = another dose, or the depositor's remark. This excerpt belongs to a sample that is enriched for hits. Unless noted, the call rests on the fitted dose curve; in most records, active means well fitted curve in the direction sought with a large enough effect; inconclusive means small, poorly fitted or top-dose-only effect, or another doubt; inactive means no such curve, though single readings can be large; an effect the other way counts as inactive or inconclusive. Unless noted, on the % scale 0 is the no-effect control and ±100 the full control effect.

SMILES | TDP1 cell noCPT | IL1B secr inh | HT1080 IDH1KD tx | ALOX12 inh | TDP1 cell CPT | HT1080-NT tox
COC(=O)COC(=O)c1oc2ccc(OC)cc2c1C | / | / | / | -25% | / | /
Cc1cc2c(NC3CCCCC3)ncnc2s1 | 13µM* | -12 | -5% | -21% | ? | -23%
Cn1c(=O)[nH]c(=O)c2c1nc(N1CCCCC1)n2CCSc1nc2ccccc2o1 | -15% | 2 | 10% | -5% | -13% | -2%
Cc1ccccc1CSc1nc2c(=O)[nH]cnc2n1-c1ccccc1 | / | / | / | -4% | / | /
Cc1ccc(-c2nnc(-c3ccccc3)c(N3CCOCC3)n2)cc1 | 16µM* | 15 | 1% | -19% | ? | 3%
COc1cccc(/C=C/C(=O)C23CC4CC(CC(C4)C2)C3)c1OC | / | / | / | 6% | / | /
CCOc1ccc(-n2cc(C(=O)NC(C)C)c3cc(OC)c(OC)cc3c2=O)cc1 | 26µM* | 5 | 0% | 0% | ? | -1%
CCC(C)[C@H](NC(=O)[C@@H]1Cc2ccccc2CN1)C(=O)NC1CCCC1 (stereo partly specified) | / | / | / | 11% | / | /
CCc1ccc(C2C(C#N)=C(N)OC3=C2C(=O)CC(C)(C)C3)cc1 (stereo unspecified) | / | / | / | -62% | / | /
CCOc1ccc(-c2c(C)sc3nc[nH]c(=O)c23)cc1 | 16µM* | 21 | -5% | -1% | ? | -2%
Cc1nc2ccc(NC(=O)CC3CC4CCC3C4)cc2s1 (stereo unspecified) | / | / | / | -30% | / | /
CC(C)OCCCNC(=O)c1ccccc1-c1ncc(-c2ccc(F)cc2)o1 | / | / | / | 18% | / | /
COc1cc2ncnc(Nc3ccc4c(c3)OCO4)c2cc1OC | -1% | ? | 7% | 18% | -24% | 17%
Cc1nc(-c2ccccn2)sc1C(=O)Nc1ccc2c(c1)OCCCO2 | / | / | / | 13% | / | /
CCC(C)NC(=O)c1ccc2nc(Cc3ccc(OC)cc3)oc2c1 (stereo unspecified) | ? | -1 | -3% | 18% | ? | 3%
c1ccc(-c2nnc(N3CCOCC3)nc2-c2ccccc2)cc1 | ? | -9 | -3% | -26% | 16µM* | 3%
Cc1cc(C)c2oc(-c3cccc(NC(=O)CC(C)C)c3)nc2c1 | / | / | / | -41% | / | /
NC(=O)c1c(NC(=O)CN2CCN(S(=O)(=O)c3ccccc3)CC2)sc2c1CCC2 | 18µM* | -51* | -11% | -8% | 13µM* | ?
Cc1cc(=O)n2c3c(c4c(cc13)c(CN(C)C)cc(=O)n4C)OC2 | 6.5µM* | -13 | ? | 18% | 8.2µM* | -13%
Cc1ccc(NC(=O)c2cnc(SCC(=O)NCC3CCCO3)n(C)c2=O)cc1C (stereo unspecified) | 23µM* | -98* | 10% | 10% | 21µM* | 15%
COc1cccc(/C=C2\SC(N3CCC(C)CC3)=NC2=O)c1OC | -15% | -19 | 1% | -26% | ? | -9%
COc1ccc(OC)c(CN2CCCC(C(=O)c3ccccc3SC)C2)c1 (stereo unspecified) | 9.2µM* | -68* | ? | 4% | 13µM* | ?
NC(=O)c1cccc(OCc2coc(-c3cccc(F)c3)n2)c1 | / | / | / | 7% | / | /
COc1ccc2cc(CN(C)C(=O)CNC(=O)c3ccc(Cl)cc3Cl)ccc2c1 | / | / | / | 52% | / | /
CCn1nc(C(=O)OCc2ccc3cc(OC)ccc3c2)c2ccccc2c1=O | / | / | / | 4% | / | /
SMILES | TDP1 cell noCPT | IL1B secr inh | HT1080 IDH1KD tx | ALOX12 inh | TDP1 cell CPT | HT1080-NT tox
CC(=O)N1c2ccccc2N(Cc2ccc(C)cc2C)C(=O)C1(C)C | 5.8µM* | 84 | 16µM* | 1%[57.4 µM] | 6.5µM* | ?
CC/C=C(/C)C(=O)NC(C)CN1CCOCC1 (stereo unspecified) | / | / | / | -6% | / | /
NS(=O)(=O)c1ccc(NC(=O)COC(=O)c2cc([N+](=O)[O-])ccc2Cl)cc1 | 7% | -90* | -4% | -3% | 3% | 6%
Fc1ccccc1Cn1c(-c2ccccc2)nc2ccccc21 | 7.3µM* | / | / | -15% | ? | /
Cc1oc2c(c1C(=O)N(C)CC(=O)N1CCOCC1)CN(Cc1ccc(F)cc1)CC2 | / | / | / | 13% | / | /
O=C(/C=C/c1ccc2c(c1)OCCCO2)OCc1ccccn1 | / | / | / | -27% | / | /
COc1ccc(CNC(=O)c2cc(-c3ccc(Br)s3)nc3ccccc23)c(OC)c1 | 15µM* | / | / | 2% | ? | /
Cc1ccccc1C(=O)OCC(=O)N(C)c1c(N)n(Cc2ccccc2)c(=O)[nH]c1=O | 1% | -4 | 3% | -2% | 5% | 3%
O=S(=O)(NCCc1coc(-c2ccccc2)n1)c1ccc2ccccc2c1 | / | / | / | -24% | / | /
COc1ccc(C(C)=O)cc1CSCc1ccc(C#N)cc1 | / | / | / | -20% | / | /
NC(=S)N/N=C\c1c2ccccc2cc2ccccc12 | ? | -22 | -19% | ? | 15µM* | -15%
CC1CC(NC(=O)NCCCCCCNC(=O)NC2CC(C)CC(C)(C)C2)CC(C)(C)C1 (stereo unspecified) | / | / | / | -31% | / | /
CCOc1ccc(CCNC(=O)CCc2cn(Cc3ccc(F)cc3)c3ccccc23)cc1 | 21µM* | / | / | -18% | ? | /
COC1CCOC2(CCN(C(=O)CCn3nc(C)cc3C)CC2)C1 (stereo unspecified) | / | / | / | 29% | / | /
Cc1cccc(N(Cc2cc(=O)[nH]c3ccccc23)C(=O)CCl)c1 | 5.2µM* | -107* | ? | ? | 4.1µM* | 21µM*
